# The supplement of paper PMC5407854, “Inhibitor of ppGalNAc-T3-mediated O-glycosylation blocks cancer cell invasiveness and lowers FGF23 levels” (eLife, 2017)
# In all, about 1,700 compounds were measured (“T2 sensor activation Q score (MG/GFP ratio z-score vs DMSO controls)”: median about 0.3, highest 2% from about 1.9 on). Shown is part of a subset that was picked to be rich in the highest values.
# Test system: ppGalNAc-T2 sensor
# Assay: T2 sensor activation Q score (MG/GFP ratio z-score vs DMSO controls) (SD units); higher = more sensor activation (inhibition of ppGalNAc-T2 glycosylation)
# Conditions: HEK293 sensor cells; 10 µM; 6 h
# Method: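 Cells were treated with compound at 10 uM for 6 h, then MG/GFP ratio was read by flow cytometry (10,000 cells per well, duplicate wells). Q = (R - R_neg)/SD_neg relative to DMSO vehicle controls; the signal rises when the glycosyltransferase is inhibited.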
row,Compound,T2 sensor activation Q score
1,CSC1=NC=C(C#N)C2=NC(c3ccc(Cl)cc3)NN12 (stereo not given),2.45
2,N#CC1C(=O)NC(=O)C(C#N)C12CCCC(C(F)(F)F)C2 (stereo not given),0.45
3,Cc1cc(N2CCOCC2)nc(N2CCOCC2)n1,0.15
4,CN1C(=C=Cc2cc(I)c(O)c(I)c2)C(C)(C)c2ccccc21,3.65
5,CCSc1nc(=S)cc(C)[nH]1,-0.1
6,COc1cnc(SC)nc1Nc1ccc(C#N)cc1,1.65
7,O=C1c2cccc(Sc3ccccc3)c2C(=O)c2c(Sc3ccccc3)cccc21,-0.5
8,C(=N\Nc1nnn(Cc2ccccc2)n1)/c1ccccc1,0.5
9,Cc1cc(=O)oc2cc(OS(C)(=O)=O)ccc12,1.2
10,CCOC(=O)/C=C/c1nc(C(=O)OCC)c(C)c(=O)[nH]1,-0.1
11,Cc1cc2cc3c(=O)[nH]c(=O)[nH]c3nc2cc1C,-0.35
12,Cn1ncc2c(Sc3ccc(Cl)cc3)ncnc21,1.3
13,CC(=O)NC1=C/C(=C\[N+](=O)[O-])C=C1O,-0.65
14,CS/C(=C\c1ccc(C(=O)c2ccc(C)cc2)n1C)[S+](C)[O-] (stereo not given),5.35
15,CSc1ncc2[nH]c(C(O)c3ccccc3)nc2n1 (stereo not given),-0.45
16,Oc1ccc(Cc2ccc(Cl)cc2)c(O)c1,1.3
17,COc1ccc(C(=S)N2CCN(c3ccccc3C)CC2)cc1,-0.85
18,OCc1nnn(-c2ccccc2)c1CO,0.8
19,CCCCSc1ncnc2[nH]ncc12,0.45
20,CC(C)(C)CC(C)(C)N1CNC(=S)NC1,0.45
21,NC(=O)c1nc2c([nH]c1=O)CCCC2,-0.85
22,O=C(Nc1ccsn1)c1ccc(Cl)cc1Cl,1.25
23,CCN(CC)CCN1c2ccccc2Sc2ccc3ccccc3c21,-0.8
24,CCOC(=O)CCCN(c1[nH]c(C)c(C)c1C#N)S(=O)(=O)c1ccc(C)cc1,1.05
25,CSc1nc(N)c(C(=O)Nc2ccc([N+](=O)[O-])cc2)s1,0.05

row,Compound,T2 sensor activation Q score
1,Cc1nnc(-n2cccc2)s1,1.4
2,O=C(Nc1ccc(Br)cc1)Nc1ccccc1Cl,-0.9
3,CCOC(=O)Nc1ccc2nc(N3CCCCCC3)sc2c1,0.95
4,Nc1ccc(C(=O)Nc2cccc(N)c2)cc1,-0.5
5,Oc1ccc2ccccc2c1N=Nc1nccs1,0.9
6,Cc1ccc(S(=O)(=O)NC(=O)Nc2nccs2)cc1,-1.2
7,Cc1cnc2c(N)cc(C)c(C)c2c1,1.15
8,Cc1ccc(C#CC(C)(O)C(C)(C)C)cn1 (stereo not given),-0.05
9,O=C(c1ccccc1)c1ccc(Sc2ccc([N+](=O)[O-])cc2)cc1,7.7
10,Nc1o[nH]c(=O)c1C1CCCCC1,-0.8
11,O=C1C2C3C=CC(CC3)C2S(=O)(=O)C2C3C=CC(CC3)C12 (stereo not given),1.8
12,CCOP(=O)(OCC)/C(C#N)=C/c1ccc([N+](=O)[O-])cc1,2.3
13,CC(C)=NNc1ncnc2nc[nH]c12,1.25
14,CCN(CC)CCNc1c(C)cc(CO)c(Cl)c1C,0.25
15,Cc1cc(=O)n2[nH]c(-c3ccc(C(C)(C)C)cc3)cc2n1,0.15
16,O=C(O)/C=C/C(=O)N1Cc2cc3ccccc3nc2C1,-0.3
17,Nc1nc(SCc2ccccn2)c2ncn(C3OC(CO)C(O)C3O)c2n1 (stereo not given),-0.15
18,CCOC(=O)N1CCN(Cc2c(O)ccc3ccccc23)CC1,-0.05
19,COc1ccc(OC(=O)Nc2ccc([N+](=O)[O-])cc2OC)cc1,0.95
20,Cc1ccc(Cl)cc1NC(=O)c1cc2ccccc2cc1O,-0.35
21,NC(N)=N/N=C\c1c(Cl)cccc1Cl,0.25
22,N#CC(c1ccccc1)C(C/C(=N\O)c1ccccc1)c1ccccc1 (stereo not given),-0.8
23,Cc1nccnc1Sc1ccccc1,-0.2
24,CCOC(=O)Cc1cc(=O)c2cc(C)ccc2[nH]1,0.8
25,O=c1[nH]c(=S)c2ncn(-c3ccccc3)c2[nH]1,-1.3

row,Compound,T2 sensor activation Q score
1,C1COCCN1.O=C(O)C(C=C(Cl)Cl)N1CCOCC1 (stereo not given),2.65
2,S=c1nc[nH]c2c1ncn2C1CCCC1,1.4
3,Cc1nc(SCC(=O)O)n[nH]1,-1.55
4,S=c1cn[nH]c2ccccc12,0.55
5,OC[C@@H]1CCC[C@H](n2cnc3c(=S)nc[nH]c32)O1,0.75
6,Cc1ccc(Nc2n[nH]c(=S)s2)cc1F,-0.95
7,Clc1nnc(NC2CCCCC2)c(Cl)c1Cl,0.15
8,Cc1cc(/C=C2\SC(=S)NC2=O)cc(C)c1O,0.35
9,CCCCN1C(=O)CC2CCOC21C (stereo not given),-0.45
10,O=C(Nc1cccc(-c2nc3ccccc3[nH]2)c1)c1ccc(C(=O)Nc2cccc(-c3nc4ccccc4[nH]3)c2)cc1,3
11,C(=C\CSc1ccccn1)/CSc1ccccn1,-0.6
12,COC(=O)C[C@](O)(CCCC(C)(C)O)C(=O)O[C@@H]1C(OC)=C[C@]23CCCN2CCc2cc4c(cc2[C@H]13)OCO4,4.5
13,Clc1ccc2nc3ccccc3cc2c1,1.3
14,COc1ccccc1/C=C(\C#N)C(=O)O,1.4
15,CCOP(=O)(OCC)/C(C#N)=C/c1c[nH]c2ccccc12,-0.2
16,O=C1c2ccccc2C(=Cc2cccnc2)c2ccccc21,0.2
17,O=C(O)c1cc(O)ccc1N=Nc1ccccc1,1.55
18,CC(C)C[C@H](NC(=O)[C@H](CCc1ccccc1)NC(=O)CN1CCOCC1)C(=O)N[C@@H](Cc1ccccc1)C(=O)N[C@@H](CC(C)C)C(=O)[C@@]1(C)CO1,-1.65
19,O=CN/C=C\c1cc(O)ccc1O,-0.3
20,Nc1cc(Nc2ccc(Br)cc2)nc(N)n1,0.6
21,Cn1c2c(sc1=O)CCC2,-0.4
22,CCCCCOc1ccc(N2C(=O)C(C)CNC2=S)cc1 (stereo not given),0.7
23,C[C@]12CC[C@H](O)CC1=CC[C@@H]1[C@@H]2CC[C@]2(C)c3[nH]ncc3C[C@@H]12,0.2
24,Nc1ccccc1C(=O)Nc1ccc(Cl)cc1Cl,0.45
25,c1ccc2[nH]c(-c3ccncc3)nc2c1,-1.1
